# Where two headings read alike, the source gives them in different places.
# Columns and labels:
# Design in all cases: species or system human, MV4-11 + K-562 + COLO205 + SK-N-BE2 + OVCAR-8
# BTK = settings: read-out: apparent Kd, compound concentrations: 100 nM and 1000 nM (sheet 'Samples'), n = 1
# CDK17 = settings: read-out: apparent Kd, compound concentrations: 100 nM and 1000 nM (sheet 'Samples'), n = 1
# EPHB6 = settings: read-out: apparent Kd, n = 1
# FLT4 = settings: read-out: apparent Kd, compound concentrations: 100 nM and 1000 nM (sheet 'Samples'), n = 1
# PLK4 = settings: read-out: apparent Kd, n = 1
# PRKD2 = settings: read-out: apparent Kd, compound concentrations: 100 nM and 1000 nM (sheet 'Samples'), n = 1
# PRKD3 = settings: read-out: apparent Kd, compound concentrations: 100 nM and 1000 nM (sheet 'Samples'), n = 1
# TNK2 = settings: read-out: apparent Kd, n = 1
# ZAK = settings: read-out: apparent Kd, compound concentrations: 100 nM and 1000 nM (sheet 'Samples'), n = 1
# ACAD8 = settings: read-out: apparent Kd; compound concentrations: 100 nM and 1000 nM (sheet 'Samples'), CATDS: 1.7028042656885199E-2; n = 1
# AKT1 = settings: read-out: apparent Kd, compound concentrations: 100 nM and 1000 nM (sheet 'Samples'), n = 1
# MAP2K5 = settings: read-out: apparent Kd, n = 1
# RIOK2 = settings: read-out: apparent Kd, compound concentrations: 100 nM and 1000 nM (sheet 'Samples'), n = 1
# JAK2 = settings: read-out: apparent Kd, compound concentrations: 100 nM and 1000 nM (sheet 'Samples'), n = 1
# MAPK9 = settings: read-out: apparent Kd; compound concentrations: 100 nM and 1000 nM (sheet 'Samples'), CATDS: 2.2235644452826799E-2; n = 1
# BMPR1B = settings: read-out: apparent Kd; compound concentrations: 100 nM and 1000 nM (sheet 'Samples'), CATDS: 3.2416583266463302E-2; n = 1
# DJA1 = tested on: T1, DJA1; settings: read-out: apparent Kd, compound concentrations: 100 nM and 1000 nM (sheet 'Samples'), n = 1
# T1 construct: gene DNAJA1
# [1] = compound concentrations:100 nM and 1000 nM (sheet 'Samples')
smiles,measurement,setting,value
CC(C)c1nc(-c2cccc(NS(=O)(=O)c3ccccc3)c2)c(-c2ccnc(Nc3ccc4c(c3)CN(C)CC4)n2)s1 [GSK1649598A],potency estimated from few doses,BTK; CATDS: 1.37109395342906E-2,1210 nM
same,potency estimated from few doses,CDK17; CATDS: 3.3819881865538602E-2,124 nM
same,potency estimated from few doses,"EPHB6; compound concentrations: 100 nM and 1000 nM (sheet 'Samples'), CATDS: 1.8057075383437201E-2",489 nM
same,potency estimated from few doses,FLT4; CATDS: 1.55100813228086E-2,772 nM
same,potency estimated from few doses,"PLK4; compound concentrations: 100 nM and 1000 nM (sheet 'Samples'), CATDS: 4.8867140762819797E-2",66.8 nM
same,potency estimated from few doses,PRKD2; CATDS: 5.2743679485786801E-2,59.3 nM
same,potency estimated from few doses,PRKD3; CATDS: 3.0357950556932599E-2,152 nM
same,potency estimated from few doses,"TNK2; compound concentrations: 100 nM and 1000 nM (sheet 'Samples'), CATDS: 1.5113768238236E-2",842 nM
same,potency estimated from few doses,ZAK; CATDS: 1.7977927791487699E-2,495 nM
Cc1cccc(Nc2nc(NCCN)ncc2C(N)=O)c1 [GSK1292139B],potency estimated from few doses,PRKD2; CATDS: 7.4938194739321201E-2,1250 nM
same,potency estimated from few doses,PRKD3; CATDS: 6.9928558616796505E-2,1540 nM
Cl.Cl.Cl.c1ccc(Oc2ccc(Nc3ccnc4cc(-c5ccc(CN6CCNCC6)o5)ccc34)cc2)nc1.c1ccc(Oc2ccc(Nc3ccnc4cc(-c5ccc(CN6CCNCC6)o5)ccc34)cc2)nc1 [GW567142A],potency estimated from few doses,ACAD8,2040 nM
same,potency estimated from few doses,AKT1; CATDS: 1.79490160981602E-2,1660 nM
same,potency estimated from few doses,BTK; CATDS: 2.14657129362281E-2,922 nM
same,potency estimated from few doses,"MAP2K5; compound concentrations: 100 nM and 1000 nM (sheet 'Samples'), CATDS: 5.3465139975610303E-2",111 nM
same,potency estimated from few doses,RIOK2; CATDS: 1.8917557706548099E-2,1380 nM
same,potency estimated from few doses,"TNK2; compound concentrations: 100 nM and 1000 nM (sheet 'Samples'), CATDS: 8.9201711222799504E-2",47.3 nM
same,potency estimated from few doses,ZAK; CATDS: 2.00291787525065E-2,1140 nM
CS(=O)(=O)CCNCc1ccc(-c2ccc3ncnc(Nc4ccc(OCc5cccc(F)c5)c(C(F)(F)F)c4)c3c2)o1 [GW576484X],potency estimated from few doses,AKT1; CATDS: 4.8644382119909499E-2,2100 nM
same,potency estimated from few doses,RIOK2; CATDS: 5.8358702635658101E-2,1410 nM
Cc1cc(O)cc(C)c1/C=C/c1cncc(-c2nn[nH]n2)c1.Cl [GW441806A],potency estimated from few doses,"EPHB6; compound concentrations: 100 nM and 1000 nM (sheet 'Samples'), CATDS: 4.3077369875392603E-2",1670 nM
same,potency estimated from few doses,JAK2; CATDS: 7.0798034106367105E-2,387 nM
same,potency estimated from few doses,"MAP2K5; compound concentrations: 100 nM and 1000 nM (sheet 'Samples'), CATDS: 4.6114067598033499E-2",1310 nM
COc1cccc(-n2cnc3c(N/N=C/c4ccncc4)ncnc32)c1 [GW813360X],potency estimated from few doses,"MAP2K5; compound concentrations: 100 nM and 1000 nM (sheet 'Samples'), CATDS: 0.129253463235972",2170 nM
CN(C)Cc1ccc(-c2ccc3c(Nc4ccc(Oc5ccccn5)cc4)ccnc3c2)o1 [GW567148X],potency estimated from few doses,"EPHB6; compound concentrations: 100 nM and 1000 nM (sheet 'Samples'), CATDS: 1.6574994682998501E-2",1960 nM
same,potency estimated from few doses,JAK2; CATDS: 5.6320908598955097E-2,121 nM
same,potency estimated from few doses,"MAP2K5; compound concentrations: 100 nM and 1000 nM (sheet 'Samples'), CATDS: 0.100463270176777",51.4 nM
same,potency estimated from few doses,"PLK4; compound concentrations: 100 nM and 1000 nM (sheet 'Samples'), CATDS: 1.8058867791982399E-2",1390 nM
same,potency estimated from few doses,"TNK2; compound concentrations: 100 nM and 1000 nM (sheet 'Samples'), CATDS: 2.9353794658715598E-2",386 nM
O=S(=O)(CCOCc1ccc(-c2ccc3ncnc(Nc4ccc(OCc5cccc(F)c5)c(Cl)c4)c3c2)o1)c1ccccc1 [GW615311X],potency estimated from few doses,CDK17; CATDS: 2.3617209164995101E-2,2010 nM
same,potency estimated from few doses,MAPK9,2360 nM
CN1CCc2ccc(Nc3nccc(-c4c(-c5cccc(NC(=O)c6c(F)cccc6F)c5)nc5ccccn45)n3)cc2C1.Cl [GSK1010829B],potency estimated from few doses,BTK; CATDS: 5.3394659124358E-2,497 nM
CC(=O)N1CCN(c2ccc(Nc3nccc(-c4sc(C(C)C)nc4-c4cccc(NS(=O)(=O)c5ccccc5)c4)n3)cn2)CC1 [GSK1645872A],potency estimated from few doses,BMPR1B,615 nM
same,potency estimated from few doses,CDK17; CATDS: 3.2303603060191699E-2,620 nM
same,potency estimated from few doses,"EPHB6; compound concentrations: 100 nM and 1000 nM (sheet 'Samples'), CATDS: 2.50190585057842E-2",1230 nM
same,potency estimated from few doses,FLT4; CATDS: 2.4036705391895501E-2,1410 nM
same,potency estimated from few doses,"PLK4; compound concentrations: 100 nM and 1000 nM (sheet 'Samples'), CATDS: 4.4195990908193997E-2",331 nM
same,potency estimated from few doses,PRKD2; CATDS: 6.4833229163543699E-2,179 nM
same,potency estimated from few doses,PRKD3; CATDS: 5.5326802343899903E-2,227 nM
same,potency estimated from few doses,ZAK; CATDS: 2.8355440499728699E-2,855 nM
NS(=O)(=O)CCc1cccc(Nc2nccc(-c3c(-c4cccc(NC(=O)c5c(F)cccc5F)c4)nn4ccccc34)n2)c1 [GSK336735A],potency estimated from few doses,BTK; CATDS: 6.9613472327250694E-2,756 nM
COc1cc2ncn(-c3cc(OCCCc4ccccc4)c(C(N)=O)s3)c2cc1OC [GSK205189A],potency estimated from few doses,PLK4; [1],1240 nM
same,potency estimated from few doses,TNK2; [1],48.2 nM
CC(=O)N1CCN(c2ccc(Nc3nccc(-c4sc(C(C)C)nc4-c4cccc(NS(=O)(=O)c5cccc(Cl)c5)c4)n3)cn2)CC1 [GSK1660437A],potency estimated from few doses,CDK17; CATDS: 5.6429200744427303E-2,643 nM
same,potency estimated from few doses,DJA1; CATDS: 3.8253703176693299E-2,1690 nM
same,potency estimated from few doses,"PLK4; compound concentrations: 100 nM and 1000 nM (sheet 'Samples'), CATDS: 0.17154832295699199",114 nM
same,potency estimated from few doses,PRKD2; CATDS: 5.4931765235902902E-2,680 nM
same,potency estimated from few doses,PRKD3; CATDS: 4.4377312299456101E-2,1110 nM
same,potency estimated from few doses,ZAK; CATDS: 3.4947671861574499E-2,2310 nM
CC(C)c1nc(-c2cccc(NS(=O)(=O)c3c(F)cccc3F)c2F)c(-c2ccnc(Nc3ccc(N4CCOCC4)nc3)n2)s1 [GSK2008607A],potency estimated from few doses,BTK; CATDS: 2.19270493489029E-2,1030 nM
same,potency estimated from few doses,CDK17; CATDS: 2.730533885315E-2,587 nM
same,potency estimated from few doses,"EPHB6; compound concentrations: 100 nM and 1000 nM (sheet 'Samples'), CATDS: 2.9714339770291101E-2",487 nM
same,potency estimated from few doses,FLT4; CATDS: 2.2429602546286599E-2,967 nM
same,potency estimated from few doses,"PLK4; compound concentrations: 100 nM and 1000 nM (sheet 'Samples'), CATDS: 0.15679756420664201",38.7 nM
same,potency estimated from few doses,PRKD2; CATDS: 3.65380455917537E-2,323 nM
same,potency estimated from few doses,PRKD3; CATDS: 2.5792208741447099E-2,671 nM
same,potency estimated from few doses,"TNK2; compound concentrations: 100 nM and 1000 nM (sheet 'Samples'), CATDS: 3.47729479590888E-2",355 nM
CN1CCN(Cc2cccc(-c3ccc4c(Nc5ccc(Oc6ccccc6)cc5)ccnc4c3)c2)CC1 [GW578342X],potency estimated from few doses,"MAP2K5; compound concentrations: 100 nM and 1000 nM (sheet 'Samples'), CATDS: 0.10104411833730501",640 nM
Cn1cc(-c2ccc3c(c2)CCN3C(=O)Cc2cc(F)cc(C(F)(F)F)c2)c2c(N)ncnc21 [GSK2635225A],potency estimated from few doses,DJA1; CATDS: 0.15894194998460401,902 nM
Cn1cc(-c2cnc(N)c3c(-c4ccc5c(c4)CCN5C(=O)Cc4ccccc4)csc23)cn1 [GSK2593074A],potency estimated from few doses,EPHB6; [1],151 nM
same,potency estimated from few doses,MAP2K5; [1],979 nM
CN1CCN(Cc2ccc(-c3ccc4c(Nc5ccc(Oc6ccccn6)cc5)ccnc4c3)o2)CC1 [GW567140X],potency estimated from few doses,"MAP2K5; compound concentrations: 100 nM and 1000 nM (sheet 'Samples'), CATDS: 0.16913978514831801",58.2 nM
same,potency estimated from few doses,"TNK2; compound concentrations: 100 nM and 1000 nM (sheet 'Samples'), CATDS: 4.3541420759690502E-2",720 nM

# — article PMC11062922 (Nature Chemical Biology, 2023)
